Laboratory results published in PubChem BioAssay (EPA / NIEHS).
Calls of active or inactive are those of the source. Rule for the calls: active = hit-call score of the fitted dose curve at least 0.9, where 1 is the maximum; inactive = score below 0.9.

Key:
[1] = read-out: Transforming growth factor beta 1 (TGFb1), TGFB1 (gene 7040); assay: BSK_KF3CT_TGFb1: BioMAP Diversity Plus: KF3CT Assay for Transforming growth factor beta 1 (TGFb1) Biomarker Activity (AID 2283072); details: primary human keratinocytes with fibroblasts; actives raise or lower the signal
Outline: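 ELISA quantifies TGF-b1 at 24 h post-dose in a primary human skin co-culture of keratinocytes and fibroblasts, with gain or loss judged against DMSO. Parallel SRB total-protein staining flags overt cytotoxicity.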

[2] = read-out: C-C motif chemokine 2 (Homo sapiens) (UniProt P13500); assay: BSK_KF3CT_MCP1: BioMAP Diversity Plus: KF3CT Assay for Monocyte Chemoattractant Protein 1 (MCP1/CCL2) Biomarker Activity (AID 2283073); details: primary human keratinocytes with fibroblasts; actives raise or lower the signal
Outline: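 Human keratinocyte–foreskin fibroblast co-culture; MCP-1 measured by ELISA 24 h after dosing. Bidirectional fit vs DMSO; cytotoxicity tracked by SRB total protein in parallel cultures.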

[3] = read-out: Matrix Metallopeptidase 9 (MMP9), MMP9 (gene 4318); assay: BSK_KF3CT_MMP9: BioMAP Diversity Plus: KF3CT Assay for Matrix Metallopeptidase 9 (MMP9) Biomarker Activity (AID 2283074); details: primary human keratinocytes with fibroblasts; actives raise or lower the signal;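 for AC50: MMP9 protein level quantified by ELISA in the co-culture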
Outline: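 ELISA read-out of MMP-9 at 24 h post-dosing in a co-culture of human skin keratinocytes and foreskin fibroblasts. Gain or loss of signal was fitted in both directions against DMSO.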

[4] = read-out: urokinase plasminogen activator (uPA), PLAU (gene 5328); assay: BSK_KF3CT_uPA: BioMAP Diversity Plus: KF3CT Assay for urokinase plasminogen activator (uPA) Biomarker Activity (AID 2283075); details: primary human keratinocytes with fibroblasts; actives raise or lower the signal
Outline: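 Skin co-culture (keratinocytes + foreskin fibroblasts), human primary; 24 h post-dose; uPA by ELISA; gain/loss fit vs DMSO baseline.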

CD40, CD40 (gene 958) = assay: BSK_LPS_CD40: BioMAP Diversity Plus: LPS Assay for CD40 Biomarker Activity (AID 2283076); details: primary human HUVEC with PBMC; actives raise or lower the signal
Outline: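 HUVEC plus PBMC co-culture stimulated with LPS; CD40 quantified by ELISA 24 h after compound dosing. Fitting was bidirectional relative to DMSO. SRB staining of parallel cultures flagged overt cytotoxicity.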

[5] = read-out: E-selectin (Homo sapiens) (UniProt P16581); assay: BSK_LPS_Eselectin: BioMAP Diversity Plus: LPS Assay for Eselectin Biomarker Activity (AID 2283077); details: primary human HUVEC with PBMC; actives raise or lower the signal
Outline: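 Human umbilical vein endothelial cells co-cultured with PBMC under LPS stimulation; cell-surface E-selectin measured by ELISA 24 h after dosing. Change in either direction versus DMSO, with SRB total-protein staining in parallel cultures for cytotoxicity.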

[6] = read-out: Interleukin-8 (IL8), CXCL8 (gene 3576); assay: BSK_LPS_IL8: BioMAP Diversity Plus: LPS Assay for Interleukin-8 (IL8) Biomarker Activity (AID 2283078); details: primary human HUVEC with PBMC; actives raise or lower the signal
Outline: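 Human umbilical vein endothelial cells co-cultured with PBMC, LPS-stimulated, exposed to compound for 24 h. IL-8 quantified by ELISA; fitted in both directions against DMSO, with SRB total-protein staining of parallel cultures for cytotoxicity.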

[7] = BSK_LPS_SRB: Viability Assessment in the BioMAP Diversity Plus: LPS Assay (AID 2283079); details: primary human HUVEC with PBMC;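 note: total protein by sulforhodamine B absorbance as a cytotoxicity measure; measured one day after compound addition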
Outline: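 Co-culture of human umbilical vein endothelial cells and PBMC, read 24 h after dosing. Total protein by 0.1% SRB staining after 10% TCA fixation, absorbance at 560 nm; bidirectional fit against DMSO.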

[8] = read-out: Monocyte Chemoattractant Protein-1 (MCP1), CCL2 (gene 6347); assay: BSK_LPS_MCP1: BioMAP Diversity Plus: LPS Assay for Monocyte Chemoattractant Protein-1 (MCP1) Biomarker Activity (AID 2283081); details: primary human HUVEC with PBMC; actives raise or lower the signal;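 for AC50: secreted MCP-1 protein quantified by ELISA in culture supernatant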
Outline: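 Human umbilical vein endothelial cells co-cultured with PBMC, LPS-stimulated; secreted MCP-1 measured by ELISA 24 h after compound addition. Bidirectional curve fitting against DMSO baseline; SRB total-protein staining in parallel cultures for cytotoxicity.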

[9] = read-out: Interleukin-1 alpha (IL1a), IL1A (gene 3552); assay: BSK_LPS_IL1a: BioMAP Diversity Plus: LPS Assay for Interleukin-1 alpha (IL1a) Biomarker Activity (AID 2283080); details: primary human HUVEC with PBMC; actives raise or lower the signal
Outline: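 Human umbilical vein endothelial cells co-cultured with PBMC and stimulated with LPS; IL-1a measured by ELISA 24 h after dosing. Bidirectional fitting against DMSO; cytotoxicity checked by SRB staining in parallel cultures.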

Measured: AC50

Chain of E-selectin (Homo sapiens) (P16581 whole entry, looked up): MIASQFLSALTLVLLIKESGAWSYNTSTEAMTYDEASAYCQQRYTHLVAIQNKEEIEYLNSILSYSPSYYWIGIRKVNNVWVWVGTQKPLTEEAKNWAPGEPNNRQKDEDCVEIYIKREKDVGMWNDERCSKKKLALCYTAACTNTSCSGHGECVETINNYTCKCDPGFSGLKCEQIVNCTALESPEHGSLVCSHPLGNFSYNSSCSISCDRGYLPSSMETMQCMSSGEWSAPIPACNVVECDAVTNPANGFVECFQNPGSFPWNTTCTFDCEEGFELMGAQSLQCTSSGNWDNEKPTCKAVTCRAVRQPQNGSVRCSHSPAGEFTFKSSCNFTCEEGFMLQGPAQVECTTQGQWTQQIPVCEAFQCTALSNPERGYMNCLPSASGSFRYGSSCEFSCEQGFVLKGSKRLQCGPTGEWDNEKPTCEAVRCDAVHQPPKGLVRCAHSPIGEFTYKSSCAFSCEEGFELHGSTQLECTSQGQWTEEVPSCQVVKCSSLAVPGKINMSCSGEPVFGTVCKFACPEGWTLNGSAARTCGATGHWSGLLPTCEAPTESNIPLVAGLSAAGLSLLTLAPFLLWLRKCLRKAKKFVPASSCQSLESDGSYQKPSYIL

C=CCCCCCCCCCCCC
not listed: [9]
inactive: all other assays above

Oc1ccc(O)cc1
active: [3] 20 µM | [5] 26.2 µM | [6] 30.7 µM | [9] 8.51 µM | [8] 25.8 µM
inactive: [1] | [2] | CD40, CD40 (gene 958) | [7]

O=C1O[C@H]([C@H](O)CO)C(O)=C1O
not listed: [4]
inactive: all other assays above

O=C(NS(=O)(=O)/C=C/c1cccs1)c1ccc(F)cc1Br
active: CD40, CD40 (gene 958) 0.451 µM
inactive: all other assays above

O=C(O)c1cccnc1
not listed: [4]
inactive: all other assays above

C#CC(O)C(CC)CCCC (stereo not given)
not listed: [9]
inactive: all other assays above

CCCCC(CC)COP(=O)(OCC(CC)CCCC)OCC(CC)CCCC (stereo not given)
active: [6] 5.39 µM
inactive: all other assays above

CC(=O)O[C@]1(C(C)=O)CC[C@H]2[C@@H]3C=C(Cl)C4=CC(=O)[C@@H]5C[C@@H]5[C@]4(C)[C@H]3CC[C@@]21C
active: CD40, CD40 (gene 958) 31.5 µM | [7] 30.9 µM
inactive: all other assays above

CC(=O)O
inactive: all assays above

C/C=C/C=C/C(=O)O
not listed: [2] | [9]
inactive: all other assays above

O=C1OC(c2ccc(O)cc2)(c2ccc(O)cc2)c2ccccc21
active: [1] 12.6 µM | [3] 29.5 µM | CD40, CD40 (gene 958) 31.5 µM | [6] 20 µM | [7] 31.9 µM
inactive: [2] | [5] | [9] | [8]

CCCC[C@H]1CN(CC2CCOCC2)C(=O)OC12CCN(C1(C)CCN(C(=O)c3c(C)ncnc3C)CC1)CC2
not listed: [1]
inactive: all other assays above

COc1ccc(C(=O)Nc2nc3ccccc3c(NCc3ccccc3)c2C#N)cc1
active: CD40, CD40 (gene 958) 3.97 µM
not listed: [4] | [9]
inactive: all other assays above

O=[Si]=O
not listed: [2] | [4]
inactive: all other assays above

CCCCCCCCCCCCCCCCO
not listed: [1]
inactive: all other assays above

CC(=O)[C@@]1(O)CC[C@H]2[C@@H]3CCC4=CC(=O)CC[C@]4(C)[C@H]3CC[C@@]21C
not listed: [4] | [9]
inactive: all other assays above

Cn1cnc2c1c(=O)[nH]c(=O)n2C
not listed: [1]
inactive: all other assays above

CC(C)NCC(O)c1ccc(O)c(O)c1 (stereo not given)
not listed: [4] | [9]
inactive: all other assays above

O=C(O)c1[nH]n(-c2ccc(S(=O)(=O)O)cc2)c(=O)c1N=Nc1ccc(S(=O)(=O)O)cc1
not listed: [4] | [9]
inactive: all other assays above

CS(=O)(=O)c1ccc([C@@H](C[C@H]2CCC(=O)C2)C(=O)Nc2cnccn2)cc1Cl
not listed: [1]
inactive: all other assays above

c1ccc2occc2c1
not listed: [4] | [9]
inactive: all other assays above

CC(=O)CC(c1ccccc1)c1c(O)c2ccccc2oc1=O (stereo not given)
not listed: [4]
inactive: all other assays above
